The text below walks through data of PubChem BioAssay (EPA / NIEHS).

Activity calls are given as the source filed them. Rule for the calls: active = hit-call score of the fitted dose curve at least 0.9, where 1 is the maximum; inactive = score below 0.9.

This test can be described thus: ATG_TA_CIS: Attagene CIS-FACTORIAL HepG2 Assay for human TA Basal Promoter (AID 2282964). Conditions: HepG2 Attagene CIS-factorial TA basal promoter reporter; actives raise or lower the signal. The procedure:
ATG_CIS is a cell-based, multiplexed-readout assay that uses HepG2, a human liver cell line, with measurements taken at 24 hours after chemical dosing in a 24-well plate.ATG_TA_CIS is one of 52 assay component(s) measured or calculated from the ATG_CIS assay. It is designed to make measurements of mRNA induction, a form of inducible reporter, as detected with fluorescence intensity signals by Reverse transcription polymerase chain reaction (RT-PCR) and Capillary electrophoresis technology.Data from the assay component ATG_TA_CIS was analyzed into 1 assay endpoint. This assay endpoint, ATG_TA_CIS, was analyzed with bidirectional fitting relative to DMSO as the negative control and baseline of activity. Using a type of inducible reporter, measures of mRNA for gain or loss-of-signal activity can be used to understand the background control at the transcription factor-level as they relate to the gene . Furthermore, this assay endpoint can be referred to as a secondary readout, because this assay has produced multiple assay endpoints where this one serves a background control function. To generalize the intended target to other relatable targets, this assay endpoint is annotated to the background measurement intended target family, where the subfamily is internal marker.
Human liver HepG2 cells are transiently transfected with multiple reporter transcription units (MRTUs) in 6-well plates using FuGene 6 reagent (Roche; 3 ml FuGene/1 mg DNA). The MRTU constructs are regulated by a cis-regulating element (promoter). […] A major difference between the CIS and TRANS system is that in CIS activities of endogenous TFs are measured, whereas the TRANS assay evaluates changes in activities of exogenous, chimeric NR-Gal4 proteins. […] At the end of 24 hour incubation, total RNA was isolated using TriZol reagent (Invitrogen). The isolated RNA is then reverse-transcribed using oligo(dT) primer and Mo-MLV reverse transcriptase (Invitrogen) with DNAse I (Ambion) treatment for 30 min. The one-tenth of the produced cDNA was amplified by PCR using Taq DNA polymerase (Invitrogen) and two reporter sequence-specific primers. The PCR products were fluorescently labeled by primer extension with 6-arboxyfluorescein (6-FAM) 5'-labeled reporter sequence-specific primer (2 min at 95 C, 20 s at 68 C and 10 min at 72 C) and these products were digested with 5U of HpaI (New England Biolabs) for 2h at 37 C. The fragments were purified using Qiaquick PCR columns (Qiagen), analyzed on an ABI 3130xL genetic analyzer (Applied Biosystems) with peak positions identified by using a set of X-rhodamine (ROX)-labeled MapMarker1000 molecular weight standards (BioVentures). The raw capillary electrophoresis data was processed using Attagraph software (Attagene).
With `C=C[Si]1(C)O[Si](C)(C=C)O[Si](C)(C=C)O[Si](C)(C=C)O1` (stereo not given), the result was inactive.

Regarding `CC(C)(C)OC(=O)c1ccc(O)cc1`, the call was inactive.

For the compound `COc1ccc(CCO)cc1`, the compound was classed as inactive.

In the case of `C=COCCOCCOC=C`, the compound was called inactive.

In the case of `N[C@@H](Cc1cc(I)c(Oc2cc(I)c(O)c(I)c2)c(I)c1)C(=O)O`, the result was inactive.

For the compound `Nc1ccc(NCCO)c([N+](=O)[O-])c1`, the compound was classed as inactive.

On to `O=C(Nc1ccc2c(O)c(N=Nc3ccc(N=Nc4ccc(S(=O)(=O)O)cc4)cc3)c(S(=O)(=O)O)cc2c1)c1ccccc1`, for which the call was inactive.

Consider `COc1ccc(CCN2CCC(Nc3nc4ccccc4n3Cc3ccc(F)cc3)CC2)cc1`, for which the result was inactive.

In the case of `CCc1ccc(O)cc1`, the call was inactive.

As to `COc1cc(C(C)C)ccc1C`, the result was inactive.

With `C=CCN(CC=C)CC=C`, the call was inactive.

Regarding `Cc1cc(C)nc(NS(=O)(=O)c2ccc(N)cc2)n1`, the compound was called inactive.

On to `CCNCCO`, for which the result was inactive.

For the compound `CC(=O)C1(C)CC2=C(CCCC2(C)C)CC1C` (stereo not given), the outcome was inactive.

Consider `CCCCCCC(C)Nc1ccc(Nc2ccccc2)cc1` (stereo not given), for which the call was inactive.

Regarding `CCCCC1(COC(=O)CCC(=O)O)C(=O)N(c2ccccc2)N(c2ccccc2)C1=O`, the call was inactive.

As usually defined, the AC50 is the midpoint of the concentration-response curve, whichever way the signal moves. Consider `Cc1c(OCC(F)(F)F)ccnc1CS(=O)c1nc2ccccc2[nH]1` (stereo not given), for which the AC50 is 37.3 µM (active).

As for `O=c1[nH]c(=O)c2cn[nH]c2[nH]1`, the outcome was inactive.

Turning to `C=CC(C)(O)CCC=C(C)C` (stereo not given), the compound was classed as inactive.

For the compound `COc1cc(CCC(C)=O)ccc1O`, the result was inactive.

With `COc1cc(Cl)c(OC)cc1N`, the compound was classed as inactive.

Take `COC(=O)c1cccnc1`: the compound was called inactive.

For the compound `CCCCCCCCCCCCCC(=O)OCC(O)CO` (stereo not given), the call was inactive.

Regarding `C=C(C)C1CC=C(C)C(=O)C1` (stereo not given), the outcome was inactive.

Regarding `O=C(c1ccccc1)C(O)c1ccccc1` (stereo not given), the compound was classed as inactive.

Take `Oc1ccc2cc(SSc3ccc4cc(O)ccc4c3)ccc2c1`: the AC50 is 26.6 µM (active).

`ClC(c1ccccc1)(c1ccccc1)c1ccccc1`: the call was inactive.

As to `OCC(O)c1ccccc1` (stereo not given), the compound was classed as inactive.

Turning to `Cc1cc(=O)oc2cc(N(C)C)ccc12`, the result was inactive.

`CCCCSCCCC`: the call was inactive.

Consider `CC1(C)COCN1`, for which the outcome was inactive.

For `CCOC(=O)C1OC1c1ccccc1` (stereo not given), the compound was called inactive.

With `OCc1cccc(Oc2ccccc2)c1`, the result was inactive.

Consider `CCCCOC(=O)CCCCCCCC(=O)OCCCC`, for which the call was inactive.

Consider `CN(C)CCOc1ccc(/C(=C(/CCCl)c2ccccc2)c2ccccc2)cc1`, for which the call was inactive.

Turning to `CCCCCCC(C)(C)S`, the outcome was inactive.

Regarding `C=Cc1ccc(C)cc1`, the compound was classed as inactive.

Take `CC1(C)O[C@@H]2[C@@H](CO[C@@]3(COS(N)(=O)=O)OC(C)(C)O[C@@H]23)O1`: the compound was classed as inactive.

Consider `COc1ccc(CCC(C)=O)cc1`, for which the compound was classed as inactive.

With `Cc1cc(S(=O)(=O)O)ccc1N=Nc1c(O)ccc2ccccc12`, the call was inactive.
